Reference: PubChem BioAssay AID1778 (Sanford-Burnham Center for Chemical Genomics, 2009)
Several values for one entry are separate records, joined by “and”; a condition that tells them apart may be missing. Identical values can stand only once. About 260 (0.09%) of roughly 290,000 compounds were called active. Rule as the data show it: active = inhibition above about 50%; inactive = the rest. The full list was thinned out, with actives kept by preference. Potency and affinity values are given separately.

molecular target: Kappa-type opioid receptor (Homo sapiens) (UniProt P41145); assay: KOR antagonists, beta-arrestin recruitment, cell-based, luminescence, uHTS (AID 1778); details: antagonist mode, stronger effect = higher value; at 10 µM unless noted
Sequence (P41145 whole entry, looked up): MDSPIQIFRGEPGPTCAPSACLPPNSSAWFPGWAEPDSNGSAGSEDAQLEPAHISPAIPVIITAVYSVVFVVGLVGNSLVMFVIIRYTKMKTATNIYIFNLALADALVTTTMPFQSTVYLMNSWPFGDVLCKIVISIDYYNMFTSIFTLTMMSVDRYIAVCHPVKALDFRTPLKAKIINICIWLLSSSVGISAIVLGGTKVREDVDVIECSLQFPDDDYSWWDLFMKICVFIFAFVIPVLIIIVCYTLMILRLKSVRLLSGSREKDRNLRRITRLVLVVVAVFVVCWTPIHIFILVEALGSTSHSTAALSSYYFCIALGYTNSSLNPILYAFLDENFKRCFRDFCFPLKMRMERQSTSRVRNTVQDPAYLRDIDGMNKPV

SMILES	inhibition
O=C(NCCc1ccccc1)C1CC(=O)N(C2CCCC2)C1 (stereo not given)	-27.2% (inactive)
COc1ccc(NC(=O)/C(Cl)=C(/Cl)S(=O)(=O)Cc2ccccc2)cn1	58.9% (inactive)
O=C1c2cccc3cccc(c23)C(=O)N1/N=C/c1ccc(O)cc1O	-17.5% (inactive)
CCN(CC)S(=O)(=O)c1cc(OC)ccc1N=Nc1ccc(O)c2ncccc12	-5.1% (inactive)
O=C(NC1CC2CCCC(C1)N2Cc1ccccc1)c1cccc(F)c1 (stereo not given)	34.5% (inactive)
COc1ccc(C(=O)/C=C/C(=O)N(CC(=O)NC2CCCCC2)Cc2cccs2)c(O)c1	26.6% (inactive)
C/C(=C\c1ccc(F)cc1)C(=O)c1c(C)cc(C)[nH]c1=O	5.1% (inactive)
COCc1cc(=O)[nH]c(Nc2nc3ccccc3o2)n1	14.7% (inactive)
N#C/C(=C\c1ccco1)C(=O)NCc1ccccc1	7.2% (inactive)
CN1CCN(C(=O)c2ccc(COc3ccc(Cl)cc3Cl)cc2)CC1	-29.5% (inactive)
Oc1ccccc1N=Nc1nc(-c2ccccc2)c(-c2ccccc2)[nH]1	33.6% (inactive)
Cc1ccc(C)c(S(=O)(=O)N2CCC3(CC2)OCCO3)c1	11.1% (inactive)
O=C1/C(=C/c2ccco2)SC(=S)N1c1cccnc1	-2.4% (inactive)
CC(=O)N1N=C(c2ccccc2)CC1c1cccc([N+](=O)[O-])c1 (stereo not given)	-7% [at 20 µM] (inactive)
O=C(NNC(=O)C12CC3CC(CC(C3)C1)C2)c1cnccn1	27.4% (inactive)
O=S(=O)(Nc1ccccc1O)c1cccc2cccnc12	9.3% (inactive)
Cc1cccc(N2CCN(S(=O)(=O)c3cccc4nonc34)CC2)c1C	3% (inactive)
O=C(NC(=S)N1CCN(c2ccc(C(F)(F)F)cc2[N+](=O)[O-])CC1)c1cccs1	6.2% (inactive)
Oc1ccc(CN2CCCCC2)c2cccnc12	-7.4% (inactive)
COc1cccc(NC(=O)CSc2nc3ccccc3n2C)c1	2.2% (inactive)
CCN(CCCNC(=O)C1CCN(S(=O)(=O)CC)CC1)c1ccccc1	17.3% (inactive)
Cc1ccc(CNC(=O)C2CCCN(c3nc(C)cc(C)n3)C2)cc1 (stereo not given)	-35.8% [at 20 µM] (inactive)
O=C(NCCc1ccccn1)c1ccc(OC(F)F)cc1	19.2% (inactive)
CCCNC(=O)COc1cccc(C(=O)NCc2ccccc2)c1	16.7% (inactive)

SMILES	inhibition
CC(/C=N\N1CCN(c2ccc(Cl)cc2)CC1)=C\c1ccccc1	53.7% (inactive)
CC(C)CNC(=S)N(CCCN(C)C)Cc1cc2cc3c(cc2[nH]c1=O)OCCO3	-1.3% [at 20 µM] (inactive)
Cc1ccc(NC(=O)Cn2cc(S(=O)(=O)c3ccc(F)cc3)c(=O)c3cc(F)ccc32)cc1	-36.8% (inactive)
Cc1c(NC(=S)Nc2ccccc2C(F)(F)F)cccc1[N+](=O)[O-]	5.9% (inactive)
Cn1ccnc1Sc1ccccc1[N+](=O)[O-]	6.9% (inactive)
Cc1cc(NCc2ccccn2)n2c(nc3ccccc32)c1C#N	18.9% [at 20 µM] (inactive)
CCOC(=O)C(CSCC(=O)c1ccc(Br)cc1)NC(=O)OC(C)(C)C (stereo not given)	3.7% (inactive)
O=C(NCc1ccccn1)C(=O)NN=C1CCCCCCCCCCC1	-9.2% [at 20 µM] (inactive)
NC(=S)c1ncc(C(F)(F)F)cc1Cl	-11.8% (inactive)
CN(C)S(=O)(=O)c1cccc(NC(=O)c2cc(=O)[nH]c3ccccc23)c1	-14.8% [at 20 µM] (inactive)
CCCC(=O)N(C1CC(C)C(C#N)(C#N)C1(C#N)C#N)N(C)C (stereo not given)	85.4% (active)
COc1ccc(C(=O)/C=C/C(=O)N(CC(=O)NC2CCCCC2)Cc2ccc(F)cc2)c(O)c1	33.1% (inactive)
CCN(CC)CCCNC(=O)c1cc(Sc2nnc(C)s2)nc2ccccc12	-6.1% (inactive)
Cc1cc(OCC(=O)Nc2ccc(S(=O)(=O)N3CCN(C)CC3)cc2)ccc1Br	3.2% (inactive)
CCCN1C(=O)/C(=C\C=C2/Sc3ccccc3N2CCO)SC1=S	17.8% (inactive)
Cc1cccc(C)c1NC(=O)C(c1cccs1)N(Cc1ccco1)C(=O)Cn1nnc2ccccc21 (stereo not given)	53.4% (active)
CCOC(=O)C(=O)N1CCC(Cc2ccccc2)CC1	31.7% (inactive)
Clc1ccc(SCc2cc(N3CCOCC3)nc(-c3ccccn3)n2)cc1	10.2% (inactive)
Cc1cc(C)nc(-n2nc(C)cc2Nc2ccccc2)n1	-25% (inactive)
O=C(N/N=C/c1ccoc1)c1cc(Br)ccc1O	-13.2% (inactive)
CC(=O)N(C1CC(C)C(C#N)(C#N)C1(C#N)C#N)N(C)C (stereo not given)	17.9% [at 20 µM] (inactive)
COc1cccc(NC(=O)C2CCN(C(=O)NC3CCCCC3)CC2)c1	-51.6% (inactive)
COc1ccc(C(=O)N/C(=C/c2ccco2)C(=O)N2CCCCCC2)cc1	-0.8% (inactive)
COc1ccccc1CCNC(=O)C(=O)NCC1OCCN1S(=O)(=O)c1cc(F)ccc1F (stereo not given)	-43.3% [at 20 µM] (inactive)

SMILES	inhibition
CCN=c1scc(-c2ccc3c(c2)NC(=O)CO3)n1N=C1CCCC1	15.3% (inactive)
Cn1c(CCNC(=O)c2ccccc2)nc2cc(NC(=O)C3CCCCC3)ccc21	1.3% (inactive)
Cc1c(NS(=O)(=O)c2cccs2)cccc1-c1nc2cccnc2s1	6.3% (inactive)
CN(C)S(=O)(=O)c1cccc(C(=O)Nc2cc(Cl)ccc2O)c1	-1.5% (inactive)
O=C(Nc1nc2c(F)cc(F)cc2s1)c1ccco1	-20.5% [at 20 µM] (inactive)
Cc1ccc(C(=O)O)cc1-n1c(=O)n(Cc2ccccc2)c(=O)c2[nH]cnc21	-9.2% (inactive)
O=C(OCCCOc1ccc(F)cc1)c1ccc(O)cc1O	-20.5% (inactive)
CC(CCc1ccccc1)NC(=O)COC(=O)c1ccc(S(C)(=O)=O)c([N+](=O)[O-])c1 (stereo not given)	18.3% (inactive)
Cc1ccc(N2CCCn3c2nc2c3c(=O)n(CCN3CCOCC3)c(=O)n2C)cc1	-16.1% (inactive)
O=C(O)c1cccc(Nc2cc(Cl)c3nonc3c2[N+](=O)[O-])c1	4.3% (inactive)
C/C(=N\NC(=O)c1ccccc1)c1cccc(Br)c1	21.6% (inactive)
O=C(Nc1ccc(C(F)(F)F)cc1)c1ccc2ncsc2c1	-15.9% (inactive)
O=C(NC(NC(=S)Nc1cccc(Cl)c1)C(Cl)(Cl)Cl)OCc1ccccc1 (stereo not given)	5.1% (inactive)
Cc1cc(N)nc2nc(C(F)(F)F)nn12	-5.6% (inactive)
CCC(=O)Nc1ccc(C(=O)n2ccc(C)n2)cc1	5.2% (inactive)
Cc1[nH]n(-c2ccccc2)c(=O)c1/C=N/N1C(=O)c2ccc3c4c(ccc(c24)C1=O)CC3	-2.7% (inactive)
Cc1ccc(S(=O)(=O)Nc2cccc3ncccc23)cc1	14.1% (inactive)
c1cnc2c(c1)ccc1cccnc12	-30.1% (inactive) and 19.4% (inactive)
COc1ccc([N+](=O)[O-])cc1NC(=O)Cc1c(Cl)cccc1Cl	15.2% (inactive)
COc1ccc(/C=C2\SC(=N)N(c3ccc(F)cc3)C2=O)cc1OC	-9.7% (inactive)
CCOc1ccc(C(=O)NC2CC3CCCC(C2)N3CC(C)C)cc1 (stereo not given)	-39% (inactive)
CCCCN(CCCNC(=O)C1CCN(S(=O)(=O)CC)CC1)c1ccccc1	23.2% (inactive)
N#CC1=C(N)Oc2n[nH]c(-c3ccccc3)c2C1c1cccc(OC(=O)N2CCOCC2)c1 (stereo not given)	15.5% (inactive)
C/C(=N\NC(=O)c1cccc(Br)c1)c1cccnc1	-7.4% (inactive)

SMILES	inhibition
Nc1cc(S(=O)(=O)Nc2cc(Cl)ccc2Cl)ccc1N1CCOCC1	6.9% (inactive)
COC(=O)C1=CN(C2CC2)C=C(C(=O)OC)C1c1ccc(C(F)(F)F)cc1	-9.8% [at 20 µM] (inactive)
CCCOCn1cc(F)c(=O)[nH]c1=O	20.7% (inactive)
COc1ccc(N2C(=S)NC3N2C(=S)NC3(C)c2ccccc2)cc1 (stereo not given)	-26.3% (inactive)
CC1=CC(=Nc2c(C)n(C)n(-c3ccccc3)c2=O)C=CC1=O	35.7% (inactive)
CC(C)(C)C1CCc2c(sc(NC(=O)c3cccs3)c2C(N)=O)C1 (stereo not given)	-55.5% (inactive)
O=C(Nc1nccs1)c1sc2ccccc2c1Cl	-49.2% (inactive)
C#CCOCCOCCOCCNc1nc(N2CCN(C(=O)[C@H](Cc3cc4ccccc4[nH]3)n3cc([C@@H](N)Cc4ccc(O)cc4)nn3)CC2)nc(N2CCN(C(=O)[C@H](Cc3cc4ccccc4[nH]3)n3cc([C@@H](N)CC(C)C)nn3)CC2)n1	51.3% (active)
CCOC(=O)C1(Cc2ccccc2)CCN(Cc2cc(OC)c3c(c2)OCO3)CC1	-13.9% [at 20 µM] (inactive)
COc1cc2c(c(OC)c1OC)-c1c(cc3c(c1OC)OCO3)[C@@H](OC(C)=O)[C@H](C)[C@H](C)C2	20.4% (inactive)
CC(C)Cn1c(C(C)NC(=O)Cc2ccccc2)nc2ccccc21 (stereo not given)	-13.7% (inactive)
S=C(NCCCc1ccccc1)NCc1ccccc1	7.2% (inactive)
Cc1ccc(N=Nc2ccc3ccccc3c2O)cc1	15.6% [at 20 µM] (inactive)
O=C(CO/N=C1\CCCc2nonc21)Nc1ccc(Br)cc1	24.7% (inactive)
C/C(=N\NC(=O)C(c1ccccc1)c1ccccc1)c1ccccn1	81.1% (active)
CC1(C)CNC(=O)CC(C)(C)N1O	8.7% (inactive)
COc1ccc(CN(C(=O)/C=C/C(=O)c2ccc(OC)cc2O)C(C(=O)NC2CCCCC2)c2ccncc2)cc1 (stereo not given)	8.2% (inactive)
Cc1sc2nc(C3CC3)nc(N3CCN(C(=O)c4ccccc4F)CC3)c2c1C	4.1% (inactive)
O=C(c1ccc(-c2ccccc2)cc1)c1ccc([N+](=O)[O-])cc1	-69.2% (inactive)
NS(=O)(=O)c1ccc(NC(=O)Nc2ccc(S(N)(=O)=O)cc2)cc1	27.6% (inactive)
O=C(NCC1CCCO1)C(c1ccc(F)cc1)N(Cc1ccc2c(c1)OCO2)C(=O)c1ccc(CN2CCOCC2)o1 (stereo not given)	-17.9% [at 20 µM] (inactive)
O=C(CCN1CCN(c2ccccc2)CC1)Nc1nccs1	11.6% (inactive)
C/C(=N\NC(=O)c1ccccn1)C12CC3CC(CC(C3)C1)C2	-17.6% (inactive)
